Rows were chosen to be rich in hits. Some 27% of all compounds tested hit in one or more screens of this group.
CYP2C9 inh: blocks human cytochrome P450 2C9; 96,000 compounds, 20% hits; inhibition, % at 5 µM; CYP2C9 Supersomes, luciferin-H conversion, luminescence; P11712;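 active means blocking of liver enzyme CYP2C9 beyond about 50% at 5 µM, limit read from the data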
CYP2C9 act: increases human cytochrome P450 2C9 activity. AID 1024. 96,000 compounds, 1.4% hits. activation factor at 5 µM. recombinant CYP2C9, luciferin-H conversion, luminescence; hits give high values; factor 1 = untreated enzyme, 0 = blocked. P11712;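 active means activation factor of 2 or more for CYP2C9 at a 5 µM dose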;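 further: 0 = sulfaphenazole-blocked wells and 1 = vehicle-only wells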
Cav32 inh: human Cav3.2 channel inhibition, primary screen; B-score at 10 µM; 100,000 compounds, 4% hits; O95180; Cav3.2-expressing cells, Fluo-4 calcium fluorescence FDSS; hits give low values;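 active means single-dose well whose peak fluorescence ratio is a statistical outlier from its plate by either plate-standardised score or position-corrected B-score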
CYP2C19 inh: human CYP2C19 inhibition; P33261; CYP2C19 Supersomes, luciferin-H EGE luminescence, 30 min; inhibition, % at 5 µM; 96,000 compounds, 21% hits;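 active means CYP2C19 inhibition above a set limit at 5 µM in the primary screen, cut at about 50% in these data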;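 further: plate controls were negative control wells for no effect and 2.5 mM tranylcypromine positive control for full effect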
Target sequence (P33261 whole entry, looked up): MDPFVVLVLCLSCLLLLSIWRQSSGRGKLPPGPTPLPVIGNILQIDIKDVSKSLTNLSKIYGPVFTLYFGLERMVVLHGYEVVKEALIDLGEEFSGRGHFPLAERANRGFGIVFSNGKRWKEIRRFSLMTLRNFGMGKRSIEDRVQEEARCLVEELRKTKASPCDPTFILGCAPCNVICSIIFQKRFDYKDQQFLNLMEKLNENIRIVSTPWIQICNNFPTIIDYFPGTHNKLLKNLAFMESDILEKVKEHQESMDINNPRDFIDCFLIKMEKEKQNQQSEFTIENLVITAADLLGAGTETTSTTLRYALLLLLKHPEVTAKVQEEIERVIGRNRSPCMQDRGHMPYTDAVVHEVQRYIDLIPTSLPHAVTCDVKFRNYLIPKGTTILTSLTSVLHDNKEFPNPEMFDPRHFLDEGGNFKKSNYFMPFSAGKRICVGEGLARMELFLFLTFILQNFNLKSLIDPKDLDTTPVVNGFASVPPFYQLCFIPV
CYP2C19 act: activators of human cytochrome P450 2C19 | P33261 | recombinant CYP2C19, luciferin-H EGE luminescence; hits give high values; 0 = fully inhibited enzyme, 1 = untreated enzyme | activation factor at 5 µM | 96,000 tested, under 10 active;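 active means activation factor of at least 2 at 5 µM in the primary screen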;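 further: 0 = wells with 2.5 mM tranylcypromine and 1 = vehicle-only wells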
An asterisk follows results filed as active; · = not tested or not shown.

SMILES	CYP2C9 inh	CYP2C9 act	Cav32 inh	CYP2C19 inh	CYP2C19 act
COC(=O)c1cc(Br)c(=O)n(-c2ccccn2)c1	-2	1	0.37	-4	1
O=C(COc1ccc(Cl)cc1Cl)NCCCn1ccnc1	97*	0	-0.2	100*	0
O=C(O)C1CSC(CCc2ccccc2)N1 (stereo not given)	-7	1.1	-1	9	0.9
CCCC(=N)C1=C(O)CC(CC(C)SCC)CC1=O (stereo not given)	66*	0.3	1.5	82*	0.2
Cc1ccc(C)c(OCCCCCn2ccnc2)c1	100*	0	-0.75	100*	0
C[C@H](N)c1nnc(SCc2ccc(Cl)cc2Cl)o1	82*	0.2	0.21	100*	0
CCOC(=O)c1c(NS(=O)(=O)Cc2ccccc2)sc2c1CCCC2	95*	0	-4.2*	99*	0
COCCn1cc(C(=O)c2ccccc2OCC(=O)Nc2cc(C)on2)cc(C#N)c1=O	42	0.6	1.5	32	0.7
O=C(NCc1cccs1)c1cccc(S(=O)(=O)N2CCCCC2)c1	67*	0.3	-1.1	75*	0.3
CCN(CC)S(=O)(=O)c1cccc(-c2nnc(SCC(=O)c3ccc(Cl)s3)n2C)c1	89*	0.1	-1.7	71*	0.3
Cc1[nH]nc2c1C(c1ccc(F)cc1)C(C#N)=C(N)O2 (stereo not given)	33	0.7	0.043	48	0.5
COc1ccc(CN(C(=O)c2ccco2)c2ccc(Br)cc2)cc1OC	89*	0.1	-4.6*	80*	0.2
COc1cc2nc(N(C)CCCNC(=O)C3CCCO3)nc(N)c2cc1OC (stereo not given)	·	·	0.94	·	·
Cc1nonc1NC(=O)CSc1nnc(-c2ccoc2C)n1CC(C)C	14	0.9	0.84	76*	0.2
COc1ccc(N2C(=O)CCC2(C#N)c2ccc(Br)cc2)cc1 (stereo not given)	9	0.9	-1.2	57*	0.4
COc1cc(NC(=O)Cn2nnc(-c3ccccc3N)n2)cc(OC)c1	54*	0.5	-3.9	40	0.6
COc1ccc(Cc2nnc(SCC(=O)NCC3CCCO3)o2)cc1 (stereo not given)	-6	1.1	0.18	-5	1
Cc1ccc2c(CC(=O)N3CCc4ccccc43)coc2c1	43	0.6	-2.5	79*	0.2
Cc1ccc(C(=O)Nc2ccc3c(c2)OCCO3)o1	25	0.8	0.76	46	0.5
CCc1ccc(NC(=O)CSc2nnc(SCC(=O)Nc3ccc(CC)cc3)n2N)cc1	62*	0.4	-1	-7	1.1
COc1ccc(C(=O)CN2C(=O)NC3(CCCc4ccccc43)C2=O)cc1OC (stereo not given)	·	·	0.66	·	·
COc1ccc(C(c2nnnn2Cc2ccccc2)N2CCN(c3ccccc3)CC2)cc1 (stereo not given)	86*	0.1	-4.5*	91*	0.1
O=C1NC(c2ccccc2)=C(c2nc3ccccc3s2)C(c2ccccc2)N1 (stereo not given)	91*	0.1	-4	71*	0.3
O=C(NCCc1ccccc1)c1ccc2c(c1)S(=O)(=O)c1ccccc1C2=O	·	·	-0.0094	·	·
O=C(NC1CCCC1)c1ccc(CNc2c(N3CCOCC3)c(=O)c2=O)cc1	-20	1.2	-0.92	-21	1.2
SMILES	CYP2C9 inh	CYP2C9 act	Cav32 inh	CYP2C19 inh	CYP2C19 act
O=C(NCc1ccc(C(F)(F)F)cc1)C1CC(c2ccccc2[N+](=O)[O-])=NO1 (stereo not given)	-77	1.8	-0.81	38	0.6
COc1cccc(-c2cnc(NCc3cc(Cl)ccc3O)n2C)c1	98*	0	-4.3*	99*	0
CN(C(=O)CCc1nc2ccccc2s1)c1ccccc1	1	1	-0.044	70*	0.3
Cn1cc(S(=O)(=O)Nc2ccc(Br)cc2F)c(=O)n(C)c1=O	63*	0.4	0.066	42	0.6
CCOC(=O)C(NC(C)=O)(Nc1cccc(F)c1)C(F)(F)F (stereo not given)	15	0.8	-0.028	47	0.5
COC(=O)c1ccc(C(=O)OC)c(NC(=O)COC(=O)C2CCC(C(C)(C)C)CC2)c1 (stereo not given)	29	0.7	-4.8*	9	0.9
COc1cc(C)ccc1NC(=O)c1ccc(S(=O)(=O)N2CCOCC2)cc1	-189	2.9*	-0.016	-6	1.1
c1ccc2c(c1)[nH]c1c(N3CCOCC3)ncnc12	52*	0.5	-1.4	12	0.9
CN1CCN(C(=O)C2=C[C@@H](c3coc4ccccc4c3=O)C[C@@H](OCCCCO)O2)CC1	·	·	0.23	·	·
CC(C)OC(=O)C1CC=CCC1C(=O)Nc1ccc(Cl)cc1 (stereo not given)	52*	0.5	-0.28	91*	0.1
Cc1cc(C)n(-c2nnc(C)n2/N=C/c2ccccc2O)n1	9	0.9	·	16	0.8
COc1ccc(-c2nc(CSCC(=O)N3CCN(c4cccc(C)c4)C(C)C3)c(C)o2)cc1OC (stereo not given)	37	0.6	·	73*	0.3
C=CCN1C(=O)CSc2ccc(C(=O)N3CCC(C)CC3)cc21	-11	1.1	-0.097	16	0.8
COc1cc(Br)c(CC(=O)O)cc1OC	-9	1.1	0.12	2	1
COc1ccc(C)cc1NS(=O)(=O)c1cccc2nonc12	15	0.9	·	92*	0.1
Cn1c(SCc2cnc(-c3ccccc3)s2)nnc1C1COc2ccccc2O1 (stereo not given)	49	0.5	-4.9*	90*	0.1
O=C(COc1ncnc2sccc12)N1CCN(S(=O)(=O)c2ccc(Cl)cc2)CC1	12	0.9	0.87	1	1
COc1cc(OC)c(C(=O)CCCN2CCCC2)c(OC)c1	·	·	1.3	·	·
c1ccc(Cn2nnc3c(Nc4ccc5c(c4)OCO5)nc(C4CC4)nc32)cc1	36	0.6	-0.055	7	0.9
COc1cccc(NC(=O)CSC2=C(C#N)C(c3ccco3)C3=C(CCCC3=O)N2)c1 (stereo not given)	66*	0.3	-0.0034	60*	0.4
NC(=O)C1CCN(C(c2ccccc2)c2nnnn2C2CCCC2)CC1 (stereo not given)	·	·	0.5	·	·
CCn1c(SCC(=O)N2CCCc3ccccc32)nc2c(c1=O)SC(C)C2 (stereo not given)	·	·	-0.4	·	·
Cc1cccc(CSc2cccc3cccnc23)c1	-39	1.4	-0.78	46	0.5
CCC(C)(C(=O)NC1CCCCC1)N(Cc1ccco1)C(=O)c1ccccn1 (stereo not given)	-4	1	-1	2	1
COc1ccc(Cl)cc1NC(=O)C(C)Sc1nncn1C (stereo not given)	-26	1.3	·	-10	1.1
Cc1ccc2nc(N3CCN(S(=O)(=O)c4ccc5c(c4)OCCO5)CC3)c(C#N)cc2c1	50*	0.5	-0.78	70*	0.3
COc1ccc(OC)c(NC(=O)C2CCCN(S(=O)(=O)c3cccc4cccnc34)C2)c1 (stereo not given)	17	0.8	-0.089	69*	0.3
